Measurements published in PubChem BioAssay (NCATS).
Results filed as inconclusive are left out. Entries that show only a call come without a potency. The source made the active and inactive calls. Unless noted, calls come from the whole dose curve; as a rule, active = well fitted curve in the direction sought with a large enough effect; inconclusive = small, poorly fitted or top-dose-only effect, or another doubt; inactive = no such curve, though single readings can be large; an effect the other way counts as inactive or inconclusive.

Key:
[1] = molecular target: DNA repair nuclease/redox regulator APEX1 (Homo sapiens) (UniProt P27695); experiment: qHTS Validation Assay for Inhibitors of the Human Apurinic/apyrimidinic Endonuclease 1 (APE1) (AID 1705;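 note: TAMRA fluorescence gain over two minutes as APE1 cuts a quenched THF abasic duplex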); conditions: purified APE1 endonuclease activity, fluorescence, titration; series mostly up to 57.1 µM
Chain of DNA repair nuclease/redox regulator APEX1 (Homo sapiens) (P27695 whole entry, looked up): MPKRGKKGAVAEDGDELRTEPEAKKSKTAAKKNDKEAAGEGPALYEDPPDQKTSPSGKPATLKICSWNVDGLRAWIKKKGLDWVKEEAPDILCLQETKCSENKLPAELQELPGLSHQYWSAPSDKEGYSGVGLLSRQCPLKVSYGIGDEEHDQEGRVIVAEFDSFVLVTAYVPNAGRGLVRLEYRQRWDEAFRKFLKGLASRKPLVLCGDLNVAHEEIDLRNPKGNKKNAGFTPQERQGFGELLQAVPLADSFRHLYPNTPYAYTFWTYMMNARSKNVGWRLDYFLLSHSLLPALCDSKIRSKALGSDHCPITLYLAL
Outline: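 Endonuclease activity of human APE1 is followed as dequenching when the enzyme incises a tetrahydrofuran abasic site in a short duplex labelled 5'-TAMRA/3'-BHQ-2 (50 nM final), after 15 min enzyme–compound preincubation at room temperature.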

[2] = Counterscreen for APE1 Inhibitors: Fluorescent Dye Displacement Validation Assay (AID 1707); conditions: fluorescent dye displacement from DNA; series mostly up to 57.1 µM
Outline: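 ThO 250 nM + dsDNA 50 nM (THF abasic site, 5'-TAMRA), Tris-HCl pH7.5/50mM NaCl/2 mM MgCl2/0.01% Tween-20; compounds pin-transferred; ex 480/em 540 nm endpoint. Neutral = no compound; no-DNA ThO wells = negative control.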

[3] = qHTS for differential inhibitors of proliferation of Plasmodium falciparum line 7G8 (AID 1815); conditions: Plasmodium falciparum 7G8 proliferation inhibition; series mostly up to 28.7 µM;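 note: parasite growth measured after three days of incubation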; note: potency is the fitted concentration of half-maximal effect
[4] = qHTS for differential inhibitors of proliferation of Plasmodium falciparum line GB4 (AID 1816); conditions: Potency: Plasmodium falciparum GB4 proliferation inhibition; series mostly up to 28.7 µM;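 note: parasite growth measured after 72 h incubation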; note: potency is the fitted concentration of half-maximal effect
[5] = qHTS for differential inhibitors of proliferation of Plasmodium falciparum line 3D7 (AID 1876); note: potency is the fitted concentration of half-maximal effect; conditions: P. falciparum 3D7 proliferation inhibition; series mostly up to 28.7 µM
[6] = qHTS for differential inhibitors of proliferation of Plasmodium falciparum line D10 (AID 1877); conditions: series mostly up to 28.7 µM;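 note: parasites grown with compound for 72 h before DNA staining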; note: potency is the fitted concentration of half-maximal effect
[7] = qHTS for differential inhibitors of proliferation of Plasmodium falciparum line Dd2 (AID 1882); conditions: Potency: Plasmodium falciparum Dd2 proliferation inhibition; series mostly up to 28.7 µM; note: nearly all actives have a fitted effect of over 65% in size
Outline: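 Dd2-infected erythrocytes (0.3% parasitemia, 2.5% hematocrit final) incubated with compound 72 h at 37 C, 5% CO2; lysed with saponin/Triton buffer containing SYBR Green I, incubated overnight in the dark, then read by fluorescence (485/535 nm). Normalized to 0.29 uM artemisinin and DMSO.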

[8] = qHTS for differential inhibitors of proliferation of Plasmodium falciparum line W2 (AID 1883); conditions: Potency: Plasmodium falciparum W2 proliferation inhibition; series mostly up to 28.7 µM;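 note: parasites grown with compound for 72 h before lysis and staining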; note: potency is the fitted concentration of half-maximal effect
[9] = qHTS for differential inhibitors of proliferation of Plasmodium falciparum line HB3 (AID 1886); conditions: Potency: Plasmodium falciparum HB3 proliferation inhibition; series mostly up to 28.7 µM;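 note: parasites grown with compound for 72 h before SYBR Green readout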; note: potency is the fitted concentration of half-maximal effect
[10] = qHTS Assay for Modulators of Human Peripheral Myelin Protein 22 (PMP22) Expression/Activity (AID 1967; active = well fitted curve in the direction sought with a large enough effect in the signal ratio; the % refers to the signal ratio); conditions: Cell-based PMP22 reporter, dual-color luciferase ratio, mouse Pmp22 promoter in mouse Schwann cells; series mostly up to 115 µM
Outline: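 Quantitative HTS in a mouse Schwann cell line expressing dual click beetle luciferases: Pmp22 promoter (green) and control EF-alpha promoter (red). After 24h treatment, corrected green/red signal ratio gave %Activity relative to untreated cells.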

[11] = molecular target: Ferritin light chain (Equus caballus) (UniProt P02791); experiment: qHTS Validation Assay for Identification of Novel General Anesthetics (AID 2323); conditions: horse apoferritin, anesthetic-site fluorescent probe displacement; series mostly up to 76.9 µM
Chain of Ferritin light chain (Equus caballus) (P02791 2-175 limits assumed): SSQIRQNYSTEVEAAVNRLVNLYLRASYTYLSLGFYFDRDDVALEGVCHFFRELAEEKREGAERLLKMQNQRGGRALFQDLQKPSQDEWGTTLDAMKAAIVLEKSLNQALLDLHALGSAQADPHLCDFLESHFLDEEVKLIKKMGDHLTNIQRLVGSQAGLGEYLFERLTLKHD
Outline: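 Apoferritin from horse spleen (10 uM) was mixed with 1-aminoanthracene at 50% saturation in PBS, then compounds were added. After 10 min at room temperature, fluorescence was read (ex 380 nm, em 535 nm) and normalized to free-probe and complex controls.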

[12] = molecular target: ATP-dependent DNA helicase Q1 (Homo sapiens) (UniProt P46063); experiment: qHTS Validation Assay for Inhibitors of RecQ-Like Dna Helicase 1 (RECQ1) (AID 2353); conditions: recombinant RECQ1 helicase DNA unwinding assay; series mostly up to 25.6 µM
Chain of ATP-dependent DNA helicase Q1 (Homo sapiens) (P46063 whole entry, looked up): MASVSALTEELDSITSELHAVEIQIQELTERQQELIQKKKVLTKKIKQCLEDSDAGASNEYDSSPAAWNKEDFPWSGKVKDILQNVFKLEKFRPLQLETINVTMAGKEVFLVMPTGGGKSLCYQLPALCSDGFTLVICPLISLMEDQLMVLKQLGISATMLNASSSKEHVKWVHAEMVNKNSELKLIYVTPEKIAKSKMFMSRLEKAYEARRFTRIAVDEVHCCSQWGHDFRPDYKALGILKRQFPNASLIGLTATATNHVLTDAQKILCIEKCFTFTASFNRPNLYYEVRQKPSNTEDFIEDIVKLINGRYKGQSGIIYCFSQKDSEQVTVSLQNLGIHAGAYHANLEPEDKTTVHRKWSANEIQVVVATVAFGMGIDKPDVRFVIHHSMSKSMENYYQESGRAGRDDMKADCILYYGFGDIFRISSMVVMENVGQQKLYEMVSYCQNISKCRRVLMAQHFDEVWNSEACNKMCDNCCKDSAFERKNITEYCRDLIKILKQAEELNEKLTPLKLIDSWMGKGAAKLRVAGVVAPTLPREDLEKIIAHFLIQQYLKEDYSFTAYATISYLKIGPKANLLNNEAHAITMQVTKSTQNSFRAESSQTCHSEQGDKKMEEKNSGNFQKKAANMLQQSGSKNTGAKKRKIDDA
Outline: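 50 nM RECQ1T1 preincubated 15 min with compound in Tris pH 8.0 buffer with MgCl2, DTT, Tween-20 and 2.5 ug/ml poly(dI-dC); started with 200 nM TAMRA/BHQ-2 forked duplex and 2 mM ATP. Unwinding read as fluorescence (525/598 nm), two reads 2 h apart.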

[13] = molecular target: RecQ-like DNA helicase BLM (Homo sapiens) (UniProt P54132); experiment: qHTS Validation Assay for Inhibitors of Bloom's syndrome helicase (BLM) (AID 2364); conditions: BLM helicase DNA unwinding, fluorescence, in vitro; series mostly up to 57.1 µM
Chain of RecQ-like DNA helicase BLM (Homo sapiens) (P54132 whole entry, looked up): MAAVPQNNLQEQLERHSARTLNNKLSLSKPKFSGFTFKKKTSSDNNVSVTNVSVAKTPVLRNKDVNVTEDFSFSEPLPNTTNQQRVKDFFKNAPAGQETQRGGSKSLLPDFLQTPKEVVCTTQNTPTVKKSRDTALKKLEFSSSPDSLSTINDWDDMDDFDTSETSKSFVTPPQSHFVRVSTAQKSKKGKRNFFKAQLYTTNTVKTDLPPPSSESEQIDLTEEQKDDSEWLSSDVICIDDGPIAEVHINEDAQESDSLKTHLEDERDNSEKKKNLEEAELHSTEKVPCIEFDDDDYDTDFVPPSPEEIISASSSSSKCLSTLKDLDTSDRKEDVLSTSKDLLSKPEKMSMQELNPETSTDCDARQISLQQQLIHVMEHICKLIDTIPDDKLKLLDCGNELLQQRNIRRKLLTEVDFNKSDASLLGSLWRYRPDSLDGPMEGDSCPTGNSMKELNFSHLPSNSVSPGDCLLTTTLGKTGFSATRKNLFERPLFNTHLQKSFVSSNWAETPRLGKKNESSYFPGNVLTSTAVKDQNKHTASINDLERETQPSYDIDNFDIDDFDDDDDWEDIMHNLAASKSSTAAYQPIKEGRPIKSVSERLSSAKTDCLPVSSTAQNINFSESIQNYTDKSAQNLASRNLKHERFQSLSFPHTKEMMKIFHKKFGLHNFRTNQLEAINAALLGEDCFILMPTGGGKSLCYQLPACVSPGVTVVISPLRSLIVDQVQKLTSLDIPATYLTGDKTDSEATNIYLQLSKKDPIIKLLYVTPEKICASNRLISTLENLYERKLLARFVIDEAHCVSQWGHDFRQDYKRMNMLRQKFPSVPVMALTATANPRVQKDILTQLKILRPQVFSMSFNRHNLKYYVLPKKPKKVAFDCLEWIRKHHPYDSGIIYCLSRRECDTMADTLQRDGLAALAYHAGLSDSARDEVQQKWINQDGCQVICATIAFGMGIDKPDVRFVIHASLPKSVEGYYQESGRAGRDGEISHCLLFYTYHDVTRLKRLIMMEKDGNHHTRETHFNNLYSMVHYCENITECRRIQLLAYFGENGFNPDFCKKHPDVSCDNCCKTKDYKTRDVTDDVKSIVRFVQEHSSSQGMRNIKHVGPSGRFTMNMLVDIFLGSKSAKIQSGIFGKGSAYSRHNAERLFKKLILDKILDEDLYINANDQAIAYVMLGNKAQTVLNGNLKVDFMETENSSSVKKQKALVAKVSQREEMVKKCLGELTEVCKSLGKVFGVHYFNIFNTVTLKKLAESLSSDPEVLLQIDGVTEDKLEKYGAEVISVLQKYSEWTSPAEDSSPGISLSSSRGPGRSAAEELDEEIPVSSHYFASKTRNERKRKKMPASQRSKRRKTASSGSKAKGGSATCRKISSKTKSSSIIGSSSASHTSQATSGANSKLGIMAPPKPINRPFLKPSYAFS
Outline: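 Forked 20-bp duplex substrate (200 nM, TAMRA/BHQ-2) plus 2 mM ATP added after 15 min compound preincubation with 50 nM enzyme, pH 8.0, poly(dI-dC) 2.5 ug/ml. Strand separation followed by fluorescence (525/598 nm) over 2 h, normalized to enzyme-free and DMSO controls.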

[14] = Cytometric Cell-Based qHTS for Inhibitors of the mTORC1 Signaling Pathway in MEF (Tsc2-/-, p53-/-) Cells (AID 2660); conditions: mTORC1 pathway cytometry; series mostly up to 38.3 µM;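 note: Tsc2 and p53 null MEFs carrying empty vector with compound for 24 h; percent of cells above a phospho-rpS6 to PI ratio cutoff in each well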
Outline: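 Percent of cells positive for normalized phospho-S6 staining is reported, with the cutoff set from rapamycin (7.5 nM) versus DMSO wells. Tsc2-/-, p53-/- MEFs received compound for 24 hrs.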

[15] = High Content Imaging Cell-Based qHTS for Inhibitors of the mTORC1 Signaling Pathway in MEF (Tsc2-/-, p53-/-) Cells (AID 2666); conditions: series mostly up to 38.3 µM;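 note: percent of cells scored positive for phospho-rpS6 Ser235/236 immunostaining by imaging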
Outline: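 Cells were plated, dosed with compound after 24 hrs, and incubated another 24 hrs at 37 degree Celsius. Fixed cells were immunostained for phospho-rpS6 Ser235/236 and counterstained, and the normalized signal was scored as % active cells against rapamycin and DMSO controls.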

[16] = High Content Imaging Cell-Based qHTS for Inhibitors of the mTORC1 Signaling Pathway in MEF Cells (AID 2667); conditions: series mostly up to 38.3 µM; note: potency is the fitted concentration of half-maximal effect
Outline: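 Immunofluorescence for rpS6 phosphorylation in MEFs of Tsc2-/-, p53-/- background rescued with WT Tsc2. Compound exposure lasted 24 hrs. Inhibition was scored against rapamycin-treated control wells.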

[17] = Cytometry Cell-Based qHTS for Inhibitors of the mTORC1 Signaling Pathway in MEF cells (AID 2668); conditions: mTORC1 pathway readout; series mostly up to 38.3 µM;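 note: Tsc2-/- p53-/- mouse embryonic fibroblasts stably re-expressing wild-type Tsc2; percent cells positive for phospho-rpS6 Ser235/236 relative to propidium iodide stain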
Outline: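 Pathway inhibition in WT Tsc2-rescued Tsc2-/-, p53-/- MEFs is measured as the Alexa-488 phospho-rpS6 to propidium iodide intensity ratio after 24 hrs of compound at 37 degree Celsius. PI-stained cell number gives viability.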

[18] = Validation screen for inhibitors of Lassa infection (AID 463096; calls by dose curve); conditions: Lassa virus infection, cell-based; series mostly up to 46.1 µM
[19] = qHTS Assay for Identification of Small Molecule Inducers of Hypoxia Response (AID 2120; active = well fitted curve in the direction sought with a large enough effect in the signal ratio, with a control signal flat, not every such curve was filed as active; the % refers to the signal ratio); conditions: hypoxia response reporter cells, beta-lactamase ratio readout; series mostly up to 104 µM
Outline: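 HRE-bla ME-180 cells in Opti-MEM with 0.5% dialyzed FBS, pre-plated 4-5 h, then compound titration for 17 h at 37 degrees Celsius. CCF4 loaded 2.5 h at room temperature; 460/530 nm ratio gave %Activity and AC50 for induction.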

## CCCN1CCO[C@@H]2c3cc(O)ccc3OC[C@H]21
[1]
  Potency: inactive
[2]
  Potency: inactive
[3]
  Potency: inactive
[4]
  Potency: inactive
[5]
  Potency: inactive
[6]
  Potency: inactive
[7]
  Potency: inactive
[8]
  Potency: inactive
[9]
  Potency: inactive
[10]
  outcome: inactive
[11]
  outcome: inactive
[12]
  outcome: inactive
[13]
  Potency: inactive
[14]
  Potency: inactive
[15]
  Potency: inactive
[16]
  Potency: inactive
[17]
  Potency: inactive
[18]
  Potency: inactive

## C=CCN1CC[C@]23CCCCC2[C@H]1Cc1ccc(O)cc13 (some centres not stated)
[1]
  Potency: inactive
[2]
  Potency: inactive
[3]
  Potency: 11.2 µM (active)
[4]
  Potency: 11.2 µM (active)
[5]
  Potency: inactive
[6]
  Potency: inactive
[8]
  Potency: 7.08 µM (active)
[9]
  Potency: inactive
[10]
  outcome: inactive
[11]
  outcome: inactive
[12]
  outcome: inactive
[13]
  Potency: inactive
[14]
  Potency: inactive
[15]
  Potency: inactive
[16]
  Potency: inactive
[17]
  Potency: inactive
[18]
  Potency: inactive

## NC(CP(=O)(O)O)C(=O)O (configuration not stated)
[2]
  Potency: inactive
[3]
  Potency: inactive
[4]
  Potency: inactive
[5]
  Potency: inactive
[6]
  Potency: inactive
[7]
  Potency: inactive
[8]
  Potency: inactive
[9]
  Potency: inactive
[11]
  outcome: inactive
[12]
  outcome: inactive
[14]
  Potency: inactive
[15]
  Potency: inactive
[16]
  Potency: inactive
[17]
  Potency: inactive
[18]
  Potency: inactive

## Cc1c(C(=O)c2cccc3ccccc23)c2cccc3c2n1[C@H](CN1CCOCC1)CO3
[1]
  Potency: inactive
[2]
  Potency: inactive
[4]
  Potency: 7.94 µM (active)
[6]
  Potency: 12.6 µM (active)
[8]
  Potency: 4.47 µM (active)
[11]
  outcome: inactive
[12]
  outcome: inactive
[16]
  Potency: 18.5 µM (active)
[18]
  Potency: inactive

## CC1=NN=C(c2ccc(N)cc2)c2cc3c(cc2C1)OCO3
[1]
  Potency: inactive
[2]
  Potency: inactive
[3]
  Potency: 10 µM (active)
[7]
  Potency: inactive
[8]
  Potency: 8.91 µM (active)
[11]
  outcome: inactive
[12]
  outcome: inactive
[13]
  Potency: inactive
[14]
  Potency: inactive
[16]
  Potency: inactive
[17]
  Potency: inactive
[18]
  Potency: inactive

## Cc1nccc2c1[nH]c1ccccc12
[2]
  Potency: inactive
[3]
  Potency: 14.1 µM (active)
[4]
  Potency: 12.6 µM (active)
[7]
  Potency: inactive
[8]
  Potency: 10 µM (active)
[9]
  Potency: 11.2 µM (active)
[12]
  outcome: inactive
[13]
  Potency: inactive
[14]
  Potency: inactive
[16]
  Potency: inactive
[17]
  Potency: inactive
[18]
  Potency: inactive

## Oc1ccc2c3c1O[C@H]1c4[nH]c5c(c4C[C@@]4(O)[C@@H](C2)N(CC2CC2)CC[C@]314)C[C@@]1(O)[C@H]2Cc3ccc(O)c4c3[C@@]1(CCN2CC1CC1)[C@H]5O4
[1]
  Potency: inactive
[2]
  Potency: inactive
[4]
  Potency: 15.8 µM (active)
[5]
  Potency: 11.2 µM (active)
[6]
  Potency: 10 µM (active)
[8]
  Potency: 12.6 µM (active)
[9]
  Potency: 12.6 µM (active)
[10]
  outcome: inactive
[11]
  outcome: inactive
[12]
  outcome: inactive
[13]
  Potency: inactive
[14]
  Potency: inactive
[16]
  Potency: inactive
[17]
  Potency: inactive
[18]
  Potency: inactive

## COC(C)(C)CCCC(C)C/C=C/C(C)=C/C(=O)OC(C)C (configuration not stated)
[19]
  outcome: inactive

## C[C@@H](N)Cc1cnc[nH]1
[1]
  Potency: inactive
[2]
  Potency: inactive
[4]
  Potency: inactive
[5]
  Potency: inactive
[6]
  Potency: inactive
[7]
  Potency: inactive
[9]
  Potency: inactive
[10]
  outcome: inactive
[11]
  outcome: inactive
[12]
  outcome: inactive
[14]
  Potency: inactive
[16]
  Potency: inactive
[17]
  Potency: inactive
[18]
  Potency: inactive

## Nc1ccc(Sc2ccc(N)cc2)cc1
[19]
  outcome: inactive

## Nc1ccc([N+](=O)[O-])cc1
[19]
  outcome: inactive

## S=C(NC1CCCCC1)N1CCC(c2cnc[nH]2)CC1
[1]
  Potency: inactive
[2]
  Potency: inactive
[3]
  Potency: inactive
[5]
  Potency: 11.2 µM (active)
[6]
  Potency: inactive
[7]
  Potency: inactive
[8]
  Potency: 11.2 µM (active)
[10]
  outcome: inactive
[11]
  outcome: inactive
[12]
  outcome: inactive
[14]
  Potency: inactive
[15]
  Potency: inactive
[16]
  Potency: inactive
[17]
  Potency: inactive
[18]
  Potency: inactive

## C1CCC(NC2CCCCC2)CC1
[19]
  outcome: inactive

## NCCc1c[nH]c2ccccc12
[1]
  Potency: inactive
[2]
  Potency: inactive
[6]
  Potency: inactive
[7]
  Potency: inactive
[11]
  outcome: inactive
[12]
  outcome: inactive
[13]
  Potency: inactive
[14]
  Potency: inactive
[16]
  Potency: inactive
[17]
  Potency: inactive
[18]
  Potency: inactive

## CC(C)Oc1cccnc1N(C)C1CCN(Cc2ccccc2)CC1
[1]
  Potency: inactive
[2]
  Potency: inactive
[6]
  Potency: inactive
[8]
  Potency: 4.47 µM (active)
[11]
  outcome: inactive
[12]
  outcome: inactive
[13]
  Potency: inactive
[14]
  Potency: inactive
[16]
  Potency: inactive
[17]
  Potency: inactive
[18]
  Potency: inactive

## Clc1cnc(Oc2ccc(Oc3ncc(Cl)cc3Cl)cc2)c(Cl)c1
[2]
  Potency: inactive
[4]
  Potency: inactive
[5]
  Potency: inactive
[6]
  Potency: inactive
[7]
  Potency: inactive
[9]
  Potency: inactive
[10]
  outcome: inactive
[11]
  outcome: inactive
[12]
  outcome: inactive
[13]
  Potency: inactive
[14]
  Potency: inactive
[16]
  Potency: inactive
[17]
  Potency: inactive
[18]
  Potency: inactive
